Source: PubChem BioAssay (EPA / NIEHS)
Active and inactive are the calls of the source. The calls were made as follows: active = hit-call score of the fitted dose curve at least 0.9, where 1 is the maximum; inactive = score below 0.9.

Key:
[1] = read-out: Urokinase-type plasminogen activator receptor (uPAR), PLAUR (gene 5329); test: BSK_4H_uPAR: BioMAP Diversity Plus: 4H Assay for Urokinase-type plasminogen activator receptor (uPAR) Biomarker Activity (AID 2283030); details: primary human endothelial cells (HUVEC); actives raise or lower the signal
How it was run: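 HUVEC, 24 h post-dose; uPAR by ELISA; bidirectional fit vs DMSO baseline.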

[2] = read-out: Human Leukocyte Antigen - DR isotype (HLADR), HLA-DRA (gene 3122); test: BSK_BE3C_HLADR: BioMAP Diversity Plus: BE3C Assay for Human Leukocyte Antigen - DR isotype (HLADR) Biomarker Activity (AID 2283032); details: primary human bronchial epithelial cells; actives raise or lower the signal
How it was run: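 Signal came from an ELISA for HLA-DR in human bronchial epithelial primary cells harvested 24 h after treatment; gain- and loss-of-signal fitting used DMSO controls as reference.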

[3] = read-out: Vascular cell adhesion molecule 1 (VCAM1), VCAM1 (gene 7412); test: BSK_4H_VCAM1: BioMAP Diversity Plus: 4H Assay for Vascular cell adhesion molecule 1 (VCAM1) Biomarker Activity (AID 2283033); details: primary human endothelial cells (HUVEC); actives raise or lower the signal
How it was run: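 Endpoint derived from bidirectional fitting against DMSO controls of VCAM-1 ELISA signal in umbilical vein endothelial cells sampled at 24 h following treatment.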

[4] = read-out: Interferon-gamma inducible Protein 10 (IP10), CXCL10 (gene 3627); test: BSK_BE3C_IP10: BioMAP Diversity Plus: BE3C Assay for Interferon-gamma inducible Protein 10 (IP10) Biomarker Activity (AID 2283034); details: primary human bronchial epithelial cells; actives raise or lower the signal
How it was run: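 Using primary human bronchial epithelial cultures, the assay captures IP-10 by ELISA one day (24 h) after exposure. Parallel SRB staining of total protein flags overt cytotoxicity. Fits run bidirectionally relative to DMSO.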

[5] = read-out: Monokine induced gamma interferon (MIG), CXCL9 (gene 4283); test: BSK_BE3C_MIG: BioMAP Diversity Plus: BE3C Assay for Monokine induced gamma interferon (MIG) Biomarker Activity (AID 2283035); details: primary human bronchial epithelial cells; actives raise or lower the signal
How it was run: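 MIG level was determined by ELISA after 24 h chemical treatment of primary human bronchial epithelial cells. Values were fitted bidirectionally with DMSO as the negative control and activity baseline.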

[6] = read-out: Transforming growth factor beta 1 (TGFb1), TGFB1 (gene 7040); test: BSK_BE3C_TGFb1: BioMAP Diversity Plus: BE3C Assay for Transforming growth factor beta 1 (TGFb1) Biomarker Activity (AID 2283036); details: primary human bronchial epithelial cells; actives raise or lower the signal
How it was run: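 In this human primary bronchial epithelial system, an ELISA quantified TGF-b1 one day after dosing. Endpoint changes in either direction were fitted relative to DMSO.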

[7] = read-out: Plasminogen activator inhibitor-1 (PAI1), SERPINE1 (gene 5054); test: BSK_BE3C_PAI1: BioMAP Diversity Plus: BE3C Assay for Plasminogen activator inhibitor-1 (PAI1) Biomarker Activity (AID 2283037); details: primary human bronchial epithelial cells; actives raise or lower the signal
How it was run: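 PAI-1 biomarker levels in treated human bronchial epithelial cells are determined by ELISA at 24 h. Both increases and decreases relative to DMSO are fitted.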

[8] = read-out: urokinase plasminogen activator (uPA), PLAU (gene 5328); test: BSK_BE3C_uPA: BioMAP Diversity Plus: BE3C Assay for urokinase plasminogen activator (uPA) Biomarker Activity (AID 2283038); details: primary human bronchial epithelial cells; actives raise or lower the signal
How it was run: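 ELISA read-out of uPA in human lung primary bronchial epithelial cultures, 24 h post-dosing. Gain or loss of signal fitted bidirectionally relative to DMSO baseline; cytotoxicity checked in parallel cultures via SRB total protein stain.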

[9] = read-out: Urokinase-type plasminogen activator receptor (uPAR), PLAUR (gene 5329); test: BSK_BE3C_uPAR: BioMAP Diversity Plus: BE3C Assay for Urokinase-type plasminogen activator receptor (uPAR) Biomarker Activity (AID 2283039); details: primary human bronchial epithelial cells; actives raise or lower the signal
How it was run: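 A uPAR ELISA serves as the readout, taken 24 h after treating primary human bronchial epithelial cells. Responses in either direction are fitted against DMSO, which defines baseline activity.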

[10] = read-out: Vascular endothelial growth factor receptor 2 (Homo sapiens) (UniProt P35968); test: BSK_4H_VEGFRII: BioMAP Diversity Plus: 4H Assay for Vascular endothelial growth factor receptor 2 (VEGFR2) Biomarker Activity (AID 2283031); details: primary human endothelial cells (HUVEC); actives raise or lower the signal
How it was run: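 HUVEC (human primary), 4H system; 24 h post-dose; VEGFRII by ELISA; bidirectional curve fit vs DMSO baseline; gain or loss of signal scored.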

Measured: AC50

CCCC(=NOCC)C1=C(O)CC(CC(C)SCC)CC1=O (stereo unspecified)
inactive: [1] | [2] | [3] | [4] | [5] | [6] | [7] | [8] | [9]

O=C(Nc1ccccc1-c1ccc(Cl)cc1)c1cccnc1Cl
active: [2] 5.32 µM
inactive: [1] | [10] | [3] | [4] | [5] | [6] | [8] | [9]

CO/N=C(/C1=NOCCO1)c1ccccc1Oc1ncnc(Oc2ccccc2Cl)c1F
inactive: [3] | [4] | [5] | [6] | [8] | [9]
active: [1] 15.5 µM | [2] 11.1 µM

N#Cc1c(Cl)cccc1Cl
inactive: [1] | [2] | [3] | [4] | [5] | [6] | [8] | [9]

O=P(O)(O)CCCl
inactive: [1] | [2] | [3] | [4] | [5] | [6] | [8] | [9]

CC(C)Nc1nc(Cl)nc(NC(C)C)n1
inactive: [1] | [2] | [3] | [4] | [5] | [6] | [7] | [8] | [9]

Cn1c(-c2ccccc2)cc(-c2ccccc2)[n+]1C
inactive: [1] | [3] | [5] | [6] | [8] | [9]
active: [2] 3.97 µM | [4] 16.5 µM

CNC(=O)Oc1cccc2ccccc12
active: [3] 20 µM
inactive: [1] | [2] | [4] | [5] | [6] | [8] | [9]

Cc1cnc(C2=NC(C)(C(C)C)C(=O)N2)c(C(=O)O)c1 (stereo unspecified)
inactive: [1] | [2] | [3] | [4] | [5] | [8] | [9]
active: [6] 4.93 µM

Clc1nc(Cl)nc(Nc2ccccc2Cl)n1
inactive: [1] | [2] | [3] | [4] | [5] | [6] | [8]
active: [9] 0.293 µM

CC(C)N1C(=O)c2ccccc2NS1(=O)=O
inactive: [1] | [2] | [3] | [4] | [5] | [7] | [8] | [9]

C=CCOC(=O)C(C)(C)OC(=O)c1cc(-n2c(=O)cc(C(F)(F)F)n(C)c2=O)ccc1Cl
inactive: [2] | [3] | [4] | [5] | [6] | [7] | [8] | [9]
active: [1] 6.97 µM

CN/C(=N\[N+](=O)[O-])NCc1cnc(Cl)s1
inactive: [1] | [2] | [3] | [4] | [5] | [6] | [8] | [9]

CC(C)Oc1cccc(NC(=O)c2ccccc2C(F)(F)F)c1
inactive: [1] | [2] | [3] | [4] | [5] | [6] | [8] | [9]

COC(=O)N(C(=O)N1CO[C@@]2(C(=O)OC)Cc3cc(Cl)ccc3C2=N1)c1ccc(OC(F)(F)F)cc1
inactive: [1] | [3] | [5] | [6] | [8] | [9]
active: [2] 13.8 µM | [4] 11 µM

COC(=O)NS(=O)(=O)c1ccc(N)cc1
inactive: [1] | [2] | [3] | [4] | [5] | [6] | [7] | [8] | [9]

Nc1cnn(-c2ccccc2)c(=O)c1Cl
inactive: [1] | [2] | [3] | [4] | [5] | [6] | [7] | [8] | [9]

COP(=S)(OC)Oc1ccc([N+](=O)[O-])c(C)c1
active: [2] 20 µM
inactive: [1] | [3] | [4] | [5] | [6] | [8] | [9]

CCNP(=S)(OC)O/C(C)=C/C(=O)OC(C)C (stereo unspecified)
inactive: [1] | [2] | [3] | [4] | [5] | [6] | [7] | [8] | [9]

CCOc1nc(C(Cl)(Cl)Cl)ns1
inactive: [1] | [2] | [3] | [4] | [5] | [6] | [7] | [8] | [9]

CC1(C)CCC(=Cc2ccc(Cl)cc2)C1(O)Cn1cncn1 (stereo unspecified)
inactive: [1] | [2] | [3] | [4] | [5] | [6] | [8] | [9]

CCCCOCN(C(=O)CCl)c1c(CC)cccc1CC
active: [1] 38.8 µM | [2] 29.8 µM | [3] 28.9 µM | [4] 35.5 µM | [5] 36.5 µM | [6] 31.9 µM | [7] 30.7 µM | [8] 31.4 µM | [9] 32.2 µM

COc1cc(Cl)c(OC)cc1Cl
inactive: [1] | [2] | [3] | [4] | [5] | [6] | [8] | [9]

N#Cc1c[nH]cc1-c1cccc2c1OC(F)(F)O2
inactive: [2] | [4] | [5] | [6] | [7] | [8] | [9]
active: [1] 14.7 µM | [3] 20 µM

Cc1cc(C)nc(Nc2ccccc2)n1
inactive: [1] | [2] | [3] | [4] | [5] | [6] | [7] | [8] | [9]

COCc1cnc(C2=NC(C)(C(C)C)C(=O)N2)c(C(=O)O)c1 (stereo unspecified)
inactive: [1] | [2] | [3] | [4] | [5] | [6] | [7] | [8] | [9]

COP(=O)(OC)O/C(C)=C/C(=O)N(C)C
inactive: [1] | [2] | [3] | [4] | [5] | [6] | [7] | [8] | [9]

CSC(=O)c1c(C(F)F)nc(C(F)(F)F)c(C(=O)SC)c1CC(C)C
inactive: [2] | [3] | [4] | [5] | [6] | [8] | [9]

CS(=O)(=O)c1cc(C(F)(F)F)ccc1C(=O)c1cnoc1C1CC1
active: [4] 4.13 µM
inactive: [1] | [2] | [3] | [5] | [6] | [8] | [9]

CCCN(CC)CC1COC2(CCC(C(C)(C)C)CC2)O1 (stereo unspecified)
inactive: [1] | [2] | [3] | [4] | [5] | [6] | [7] | [8]
active: [9] 1.77 µM

COC(=O)NC(=S)Nc1ccccc1NC(=S)NC(=O)OC
inactive: [1] | [2] | [4] | [5] | [6] | [7] | [8]
active: [3] 0.312 µM | [9] 1.46 µM

COP(=S)(OC)SCn1nnc2ccccc2c1=O
inactive: [1] | [2] | [3] | [4] | [5] | [6] | [7] | [8] | [9]

CCN(CC)C(=O)C(C)Oc1cccc2ccccc12 (stereo unspecified)
inactive: [1] | [2] | [3] | [4] | [5] | [6] | [7] | [8] | [9]

N#CN=C1SCCN1Cc1ccc(Cl)nc1
inactive: [1] | [2] | [3] | [4] | [5] | [6] | [8] | [9]

CCOP(=O)(OCC)Oc1nc(Cl)c(Cl)cc1Cl
active: [1] 12 µM | [3] 26.7 µM | [4] 23.9 µM | [9] 9.84 µM
inactive: [2] | [5] | [6] | [8]

CS(=O)(=O)c1ccc(C(=O)C2C(=O)CCCC2=O)c([N+](=O)[O-])c1
inactive: [1] | [2] | [3] | [4] | [5] | [6] | [8] | [9]

COC(=O)c1c(C(F)F)nc(C(F)(F)F)c(C2=NCCS2)c1CC(C)C
active: [1] 33.9 µM | [2] 3.97 µM | [3] 20 µM | [4] 17.7 µM
inactive: [5] | [6] | [8] | [9]

Cc1c(COC(=O)[C@@H]2[C@H](/C=C(\Cl)C(F)(F)F)C2(C)C)cccc1-c1ccccc1
active: [3] 3.91 µM
inactive: [1] | [2] | [4] | [5] | [6] | [7] | [8] | [9]
